PubChem BioAssay (EPA / NIEHS)
“And” between values parts separate entries of the source, which are not always exact repeats. Identical values can stand only once. The source made the active and inactive calls. Rule for the calls: active = hit-call score of the fitted dose curve at least 0.9, where 1 is the maximum; inactive = score below 0.9.

Legend:
[1] = read-out: Macrophage colony-stimulating factor (MCSF), CSF1 (gene 1435); assay: BSK_CASM3C_MCSF: BioMAP Diversity Plus: CASM3C Assay for Macrophage colony-stimulating factor (MCSF) Biomarker Activity (AID 2283044); conditions: primary human coronary artery smooth muscle cells; actives raise or lower the signal;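 note: M-CSF protein amount quantified by ELISA after 24 h exposure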
[2] = read-out: Low-density lipoprotein receptor (LDLR), LDLR (gene 3949); assay: BSK_CASM3C_LDLR: BioMAP Diversity Plus: CASM3C Assay for Low-density lipoprotein receptor (LDLR) Biomarker Activity (AID 2283045); conditions: primary human coronary artery smooth muscle cells; actives raise or lower the signal;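 note: LDLR protein level on the cell surface quantified by ELISA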
[3] = read-out: Monocyte Chemoattractant Protein-1 (MCP1), CCL2 (gene 6347); assay: BSK_CASM3C_MCP1: BioMAP Diversity Plus: CASM3C Assay for Monocyte Chemoattractant Protein-1 (MCP1) Biomarker Activity (AID 2283046); conditions: primary human coronary artery smooth muscle cells; actives raise or lower the signal;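 note: MCP-1 level quantified by ELISA 24 h after dosing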
[4] = BSK_CASM3C_Proliferation: Cell Proliferation Assessment in the BioMAP Diversity Plus: CASM3C Assay (AID 2283047); conditions: primary human coronary artery smooth muscle cells;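 note: sulforhodamine B total protein stain as relative cell number at 560 nm; sub-confluent cells exposed 48 h before staining; fitted both ways against DMSO so gain or loss of cell number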
[5] = BSK_CASM3C_SRB: Viability Assessment in the BioMAP Diversity Plus: CASM3C Assay (AID 2283050); conditions: primary human coronary artery smooth muscle cells
[6] = read-out: Interleukin-8 (IL8), CXCL8 (gene 3576); assay: BSK_hDFCGF_IL8: BioMAP Diversity Plus: hDFCGF Assay for Interleukin-8 (IL8) Biomarker Activity (AID 2283058); conditions: primary human foreskin fibroblasts; actives raise or lower the signal
In short: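 ELISA read-out of IL-8 from primary human foreskin fibroblast cultures taken 24 h after dosing; values are bidirectional fits relative to DMSO vehicle.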

[7] = read-out: Macrophage colony-stimulating factor (MCSF), CSF1 (gene 1435); assay: BSK_hDFCGF_MCSF: BioMAP Diversity Plus: hDFCGF Assay for Macrophage colony-stimulating factor (MCSF) Biomarker Activity (AID 2283060); conditions: AC50: primary human foreskin fibroblasts, actives raise or lower the signal unless noted; outcome: primary human foreskin fibroblasts, actives raise or lower the signal unless noted
In short: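 ELISA read-out of M-CSF in human dermal foreskin fibroblast cultures, 24 h after chemical dosing; gain or loss of signal fitted bidirectionally relative to DMSO baseline.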

[8] = BSK_hDFCGF_SRB: Viability Assessment in the BioMAP Diversity Plus: hDFCGF Assay (AID 2283061); conditions: primary human foreskin fibroblasts;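 note: cells exposed to compound for 24 h before the read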
In short: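 Primary human foreskin fibroblasts; 24 h post-dose; fixed 10% TCA, stained 0.1% SRB, A560 read; total protein as overt cytotoxicity measure; curves fit bidirectionally vs DMSO control.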

[9] = read-out: Monokine induced gamma interferon (MIG), CXCL9 (gene 4283); assay: BSK_hDFCGF_MIG: BioMAP Diversity Plus: hDFCGF Assay for Monokine induced gamma interferon (MIG) Biomarker Activity (AID 2283063); conditions: primary human foreskin fibroblasts; actives raise or lower the signal
In short: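 Fibroblasts (human foreskin, primary) dosed, 24 h, MIG by ELISA; fit bidirectional vs DMSO.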

[10] = read-out: Matrix Metallopeptidase 1 (MMP1), MMP1 (gene 4312); assay: BSK_hDFCGF_MMP1: BioMAP Diversity Plus: hDFCGF Assay for Matrix Metallopeptidase 1 (MMP1) Biomarker Activity (AID 2283064); conditions: primary human foreskin fibroblasts; actives raise or lower the signal
In short: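 Primary human foreskin fibroblasts exposed to chemicals for 24 h; MMP1 measured by ELISA. Cytotoxicity tracked by SRB staining in parallel cultures; bidirectional fit relative to DMSO.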

[11] = read-out: Plasminogen activator inhibitor-1 (PAI1), SERPINE1 (gene 5054); assay: BSK_hDFCGF_PAI1: BioMAP Diversity Plus: hDFCGF Assay for Plasminogen activator inhibitor-1 (PAI1) Biomarker Activity (AID 2283066); conditions: primary human foreskin fibroblasts; actives raise or lower the signal
In short: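 PAI-1 levels, determined by ELISA, served as the endpoint in human foreskin fibroblast cultures exposed to compound for 24 h, with DMSO as baseline.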

[12] = read-out: Interferon-gamma inducible Protein 10 (IP10), CXCL10 (gene 3627); assay: BSK_KF3CT_IP10: BioMAP Diversity Plus: KF3CT Assay for Interferon-gamma inducible Protein 10 (IP10) Biomarker Activity (AID 2283068); conditions: primary human keratinocytes with fibroblasts; actives raise or lower the signal
In short: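 ELISA read-out of IP-10 after 24 h chemical dosing of human skin primary co-culture (keratinocytes, foreskin fibroblasts). Gain or loss of signal relative to DMSO, bidirectional curve fit.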

[13] = BSK_KF3CT_SRB: Viability Assessment in the BioMAP Diversity Plus: KF3CT Assay (AID 2283069); conditions: primary human keratinocytes with fibroblasts;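 note: total protein by sulforhodamine B staining as a cytotoxicity measure; read 24 h after compound addition; fitted for both signal gain and loss against DMSO baseline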
In short: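 Human keratinocyte and foreskin fibroblast co-culture exposed to chemical for 24 h. Total protein measured in parallel cultures by 0.1% sulforhodamine B staining after 10% TCA fixation, read at 560 nm; bidirectional fit relative to DMSO.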

[14] = read-out: Interleukin-1 alpha (IL1a), IL1A (gene 3552); assay: BSK_KF3CT_IL1a: BioMAP Diversity Plus: KF3CT Assay for Interleukin-1 alpha (IL1a) Biomarker Activity (AID 2283070); conditions: primary human keratinocytes with fibroblasts; actives raise or lower the signal
In short: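 Primary human keratinocyte plus foreskin fibroblast co-culture, dosed and measured at 24 h in 96-well plates. IL-1a level quantified by ELISA; bidirectional fit relative to DMSO.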

[15] = read-out: TIMP metallopeptidase inhibitor 2 (TIMP2), TIMP2 (gene 7077); assay: BSK_KF3CT_TIMP2: BioMAP Diversity Plus: KF3CT Assay for TIMP metallopeptidase inhibitor 2 (TIMP2) Biomarker Activity (AID 2283071); conditions: primary human keratinocytes with fibroblasts; actives raise or lower the signal
In short: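 Keratinocyte–fibroblast co-culture, 24 h exposure; TIMP-2 ELISA, DMSO-normalised bidirectional fit. Parallel SRB (0.1%, TCA-fixed, 560 nm) total-protein staining gauges cytotoxicity.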

[16] = read-out: C-C motif chemokine 2 (Homo sapiens) (UniProt P13500); assay: BSK_KF3CT_MCP1: BioMAP Diversity Plus: KF3CT Assay for Monocyte Chemoattractant Protein 1 (MCP1/CCL2) Biomarker Activity (AID 2283073); conditions: primary human keratinocytes with fibroblasts; actives raise or lower the signal
In short: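 KF3CT skin co-culture (keratinocytes/foreskin fibroblasts), 24 h post-dose; MCP-1 by ELISA; gain/loss of signal fit bidirectionally vs DMSO baseline.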

[17] = read-out: urokinase plasminogen activator (uPA), PLAU (gene 5328); assay: BSK_KF3CT_uPA: BioMAP Diversity Plus: KF3CT Assay for urokinase plasminogen activator (uPA) Biomarker Activity (AID 2283075); conditions: primary human keratinocytes with fibroblasts; actives raise or lower the signal
In short: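 Primary human keratinocyte/foreskin fibroblast co-culture exposed to chemical; uPA measured by ELISA at 24 h. Bidirectional fit versus DMSO, with parallel SRB total-protein staining for cytotoxicity.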

[18] = BSK_LPS_SRB: Viability Assessment in the BioMAP Diversity Plus: LPS Assay (AID 2283079); conditions: primary human HUVEC with PBMC;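 note: total protein by sulforhodamine B absorbance as a cytotoxicity measure; measured one day after compound addition; fitted in both directions against DMSO so loss or gain of signal counts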
In short: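 HUVEC + PBMC co-culture, LPS-stimulated; compound 24 h. 10% TCA fix, 0.1% SRB stain, A560. Bidirectional fit vs DMSO.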

[19] = read-out: Tumor necrosis factor (Homo sapiens) (UniProt P01375); assay: BSK_LPS_TNFa: BioMAP Diversity Plus: LPS Assay for Tumour Necrosis Factor alpha (TNFa) Biomarker Activity (AID 2283085); conditions: primary human HUVEC with PBMC; actives raise or lower the signal;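 for AC50: TNFa protein level quantified by ELISA in the co-culture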
In short: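 Primary human vascular co-culture of HUVEC and PBMC; TNFa ELISA 24 h after treatment, analysed as increase or decrease relative to DMSO control.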

[20] = read-out: Vascular cell adhesion molecule 1 (VCAM1), VCAM1 (gene 7412); assay: BSK_LPS_VCAM1: BioMAP Diversity Plus: LPS Assay for Vascular cell adhesion molecule 1 (VCAM1) Biomarker Activity (AID 2283086); conditions: primary human HUVEC with PBMC; actives raise or lower the signal
In short: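 Primary human vascular co-culture (umbilical vein endothelium plus PBMC) stimulated with LPS received chemical; 24 h later VCAM-1 was read by ELISA. Overt cytotoxicity was assessed by sulforhodamine B staining of parallel cultures at the same time point.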

Measured: AC50

Chain of Tumor necrosis factor (Homo sapiens) (P01375 whole entry, looked up): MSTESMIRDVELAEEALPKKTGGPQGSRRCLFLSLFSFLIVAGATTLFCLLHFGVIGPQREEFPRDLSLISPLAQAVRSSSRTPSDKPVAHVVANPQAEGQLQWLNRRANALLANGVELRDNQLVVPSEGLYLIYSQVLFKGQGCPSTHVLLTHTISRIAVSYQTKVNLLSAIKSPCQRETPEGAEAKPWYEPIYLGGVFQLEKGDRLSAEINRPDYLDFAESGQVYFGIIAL

CCC(C)=NO
inactive: all assays above

Cc1c(C(N)=O)cc([N+](=O)[O-])cc1[N+](=O)[O-]
inactive: all assays above

CC(C)C1OCCN1CCOC(=O)NCCCCCCNC(=O)OCCN1CCOC1C(C)C (stereo not given)
inactive: all assays above

O=[N+]([O-])c1cc(S(=O)(=O)Nc2ccccc2)ccc1Nc1ccccc1
inactive: [1] | [2] | [3] | [4] | [5]
active: [6] 38.9 µM and 36.7 µM | [7] 29.3 µM and 29.5 µM | [8] 27.7 µM and 29 µM | [9] 31 µM and 31.3 µM | [10] 30.9 µM and 36.7 µM | [11] 26.6 µM and 25.4 µM | [12] 30.2 µM and 32.4 µM | [13] 34.6 µM | [14] 31 µM and 32.2 µM | [15] 32.6 µM and 30.4 µM | [16] 25.3 µM and 23.6 µM | [17] 32.8 µM and 32.9 µM | [18] 31.1 µM and 28.7 µM | [19] 5.14 µM and 5.08 µM | [20] 13.6 µM and 12.6 µM

COc1ccc(C(=O)c2ccccc2O)c(O)c1
inactive: all assays above

CCC[Si](OC(C)=O)(OC(C)=O)OC(C)=O
inactive: all assays above
